Screen size: about 52,000 compounds; about 4,300 (8.3%) were called active. No stated cut-off is given here; in the data, active means survival mostly below about 52% (no sharp cut-off); inactive means mostly above about 56%. Many of the other results were omitted from the sample, so actives are more common in it than they were.
The molecules below were run on DeltatarO mutant (assay: growth inhibition of S. aureus wild type versus tarO mutant, primary screen, teichoic acid synthesis inhibitors, RN4220, OD600 (AID 463173)). Details: OD600, 18 h, stronger effect = lower value, screened at 18.75 µg/mL (by protocol).

Row | SMILES | survival
1 | CCc1nn2c(=O)cc(COC(=O)c3ccc(NC(=O)CCc4ccccc4)cc3)nc2s1 | 99% (inactive)
2 | Cc1cccc(N2CCN(C(=O)c3cnc4c(C)cccn4c3=O)CC2C)c1 (configuration not stated) | 32% (active)
3 | COc1cccc(CNC(=O)CN2C(=O)N(c3cccc(Cl)c3)S(=O)(=O)c3ccccc32)c1OC | 72% (inactive)
4 | COc1ccc(C(CC(=O)Nc2ccc(F)c(Cl)c2)N2Cc3ccccc3C2=O)cc1OC (configuration not stated) | 75% (inactive)
5 | COc1cc(C(=O)Oc2c(Sc3ccccc3)c(C)nn2-c2ccccc2)cc(OC)c1OC | 83% (inactive)
6 | O=c1c2ccccc2n(Cc2c(F)cccc2Cl)c(=O)n1CCc1ccccc1 | 85% (inactive)
7 | Cc1nn(C)c2c1c(-c1ccccc1)cc(=O)n2Cc1c(F)cccc1Cl | -5% (active)
8 | CCCCc1nn2c(=O)cc(CN(CC)c3ccccc3)nc2s1 | 73% (inactive)
9 | O=C(/C=C/c1ccccc1)Nc1cc(-c2nc3cc(Cl)ccc3o2)ccc1Cl | 46% (active)
10 | CC(=O)c1ccc(N2CCN(C(=O)Nc3cn(CC(C)C)c(=O)c4ccccc34)CC2)cc1 | 80% (inactive)
11 | CCc1ccc(NC(=O)c2ccc(CN3CC(=O)N4CCCCC4C3=O)cc2)cc1 (configuration not stated) | 66% (inactive)
12 | O=C(Cn1ncc2c3ccccc3n(Cc3ccc(F)cc3)c2c1=O)NC1CCCCCC1 | 80% (inactive)
13 | COc1ccc(Cl)cc1NS(=O)(=O)c1cc(-c2cc(C)no2)ccc1C | 87% (inactive)
14 | COc1cc(NC(=O)CSc2ccc(-c3sc(C)nc3C)nn2)cc(OC)c1 | 6% (active)
15 | Cc1nc2sc(C(=O)Nc3ccc(F)cc3)c(N)c2c(-c2ccc(Br)cc2)c1C(=O)Nc1ccc(Cl)cc1 | 80% (inactive)
16 | COc1ccc(NC(=O)C2CCCN(S(=O)(=O)c3ccc4[nH]c(=O)ccc4c3)C2)cc1Cl (configuration not stated) | 82% (inactive)
17 | CC(=O)Nc1ccccc1-c1nc2ccccc2n(CC(=O)Nc2cccc(C(F)(F)F)c2)c1=O | 45% (active)
18 | COc1ccccc1N1CCN(c2nc3c(S(=O)(=O)c4ccc(C)c(C)c4)nnn3c3ccc(Cl)cc23)CC1 | 81% (inactive)
19 | Cc1cc(C)cc(-n2c(SCC(=O)Nc3nnc(C)s3)nc3c([nH]c4ccccc43)c2=O)c1 | 68% (inactive)
20 | Cc1ccc(CNCc2c(C(=O)O)n(Cc3ccc(C)cc3)c3cc(C)ccc23)cc1 | 2% (active)
21 | O=c1c2ccc(N3CCOCC3)c3cccc(c32)c2nc3ccccc3n12 | 90% (inactive)

Row | SMILES | survival
22 | O=C(COCc1cc(-c2cccs2)on1)N1CCN(c2ccccc2)CC1 | 72% (inactive)
23 | CC(C(=O)Nc1ccccc1C(F)(F)F)n1nc(-c2ccccc2)c2c(c1=O)CCCC2 (configuration not stated) | 30% (active)
24 | Cc1cccc(OCCCn2c(CCNC(=O)C3CCCCC3)nc3ccccc32)c1 | 37% (inactive)
25 | CCN1CCN(Cc2c(O)ccc3c(=O)c(Oc4ccccc4Cl)c(C(F)(F)F)oc23)CC1 | 90% (inactive)
26 | COc1ccc(-c2noc(-c3ccc(N4CCN(c5ccccc5)CC4)c([N+](=O)[O-])c3)n2)cc1 | 49% (inactive)
27 | COc1ccc(NCc2nc3ccccc3n2CCOc2ccc(C)cc2)cc1 | 17% (active)
28 | CCc1ccc(C(=O)c2cn(CC(=O)Nc3cc(OC)cc(OC)c3)c3ccc(CC)cc3c2=O)cc1 | 84% (inactive)
29 | COC(=O)c1ccc(Cn2c(SCc3ccccc3)nc3ccncc32)cc1 | 45% (active)
30 | CCC(C(=O)NCc1ccccc1Cl)n1nc(C)c2sc3ccccc3c2c1=O (configuration not stated) | 103% (inactive)
31 | Cc1c(CNC2CCCCC2)c(C(=O)O)c(C)n1Cc1ccccc1F | 88% (inactive)
32 | Cc1c(Cl)cccc1Nc1nn2c(=O)c3ccc(C(=O)NCCc4ccccc4)cc3nc2s1 | 98% (inactive)
33 | CCn1c(=O)cc(OCC(=O)N(C)c2cc(Cl)ccc2C)c2ccccc21 | 55% (active)
34 | COc1cc(NC(=O)NCCn2nnc3cc(S(=O)(=O)N(C)C)ccc32)cc(OC)c1OC | 84% (inactive)
35 | CCCCc1ccc(C(=O)Nc2ccc3nc(N(CC)CC)cc(C)c3c2)cc1 | 109% (inactive)
36 | CCC(c1nnnn1CCc1ccccc1)N(Cc1ccco1)Cc1cc2cc(C)ccc2[nH]c1=O (configuration not stated) | 62% (inactive)
37 | O=C(Nc1sc2c(c1C(=O)NCC1CCCO1)CCCC2)c1cc(=O)c2ccccc2o1 (configuration not stated) | 50% (inactive)
38 | Cc1nn(CCCC(=O)Nc2ccccc2C(F)(F)F)c(=O)c2c1sc1ccccc12 | 74% (inactive)
39 | Cc1ccc(Cl)cc1NC(=O)/C(C#N)=C/c1c(C)n(Cc2ccccc2)c2ccccc12 | 95% (inactive)
40 | CCOCCc1nn2c(=O)cc(COC(=O)C(CC)c3ccccc3)nc2s1 (configuration not stated) | 55% (inactive)
41 | Cc1c(C(=O)NCc2ccc(Cl)cc2)oc2ccc3c(c12)C(=O)CC(C)(C)O3 | 53% (active)
42 | Cc1oc(-c2ccc(Cl)cc2)nc1CN1CCCC(C(=O)NCCc2ccccc2)C1 (configuration not stated) | 44% (active)

Row | SMILES | survival
43 | Cc1ccc(CNc2nc3ccccc3n3c(C)nnc23)cc1 | 88% (inactive)
44 | CCOC(=O)Cn1c(=O)oc2cc(S(=O)(=O)N3CCN(c4cccc(Cl)c4)CC3)ccc21 | 65% (inactive)
45 | CCCn1c2ccccc2c2cnn(CC(=O)NCCc3ccc(OCC)c(OCC)c3)c(=O)c21 | 92% (inactive)
46 | Cn1nnnc1SCCCNCc1ccc(-c2cccc(Cl)c2)o1 | 97% (inactive)
47 | O=C(CN1C(=O)COc2ccc(S(=O)(=O)Nc3ccccc3)cc21)NCc1ccccc1Cl | 102% (inactive)
48 | Cc1sc2c(c1C)c(=O)n(CCc1ccccc1)c(=O)n2Cc1ccccc1Cl | 103% (inactive)
49 | CCCn1c2ccccc2c2cnn(CC(=O)NC(C)CC)c(=O)c21 (configuration not stated) | 72% (inactive)
50 | Cc1cc(Oc2c(C(F)(F)F)oc3c(CN4CCC(C)CC4)c(O)ccc3c2=O)cc(C)c1Cl | 70% (inactive)
51 | N#C/C(=C/c1ccc(-c2ccc(Cl)c(C(=O)O)c2)o1)C(=O)NC1CCCC1 | 96% (inactive)
52 | COc1cc(/C=C(\C#N)c2nc3ccc(C)cc3[nH]2)ccc1OCc1ccc(C)cc1 | 59% (inactive)
53 | CCc1nnc(NC(=O)C(=O)c2cc(C)n(-c3ccccc3)c2C)s1 | 77% (inactive)
54 | Cc1ccc(C2CCN(C(=O)c3cnn(-c4ccc(C)c(C)c4)c3C3CCN(C(=O)OC(C)(C)C)CC3)C2)cc1 (configuration not stated) | 90% (inactive)
55 | CCCCn1c(SCC(=O)Nc2cccc(OC)c2)nc2c(sc3ccccc32)c1=O | 88% (inactive)
56 | CC(=O)Nc1n[nH]c(-c2ccc(C)cc2)c1C | 94% (inactive)
57 | CCOC(=O)c1ccc(N2C(=O)c3n[nH]c(C)c3C2c2ccc(CC)cc2)cc1 (configuration not stated) | 78% (inactive)
58 | COc1ccc(-c2cc(C(=O)Nc3ccc4c(c3)OCO4)no2)cc1OC | 65% (inactive)
59 | Cc1ccc(CNC(=O)CN(c2cccc(C)c2C)S(=O)(=O)c2ccccc2)cc1 | 73% (inactive)
60 | CCOc1ccc2c(c1)c(=O)c(S(=O)(=O)c1ccc(C)cc1)cn2Cc1ccccc1Cl | 82% (inactive)
61 | Cc1ccc(C)c(OCCn2c(CCNC(=O)C3CCCCC3)nc3ccccc32)c1 | 59% (inactive)
62 | COc1ccc(Br)cc1S(=O)(=O)Nc1cc(-c2cn3ccccc3n2)ccc1C | 43% (active)

Reference: PubChem BioAssay AID463173 (ICCB-Longwood Screening Facility, Harvard Medical School, 2010)
